From ChEMBL document CHEMBL3988442, “University of Dundee, Small-Polar-MMV Screening Library” (2021)

Target: AMP-activated protein kinase, AMPK (Homo sapiens) (UniProt P54646+O43741+P54619+Q9UGJ0+Q9Y478+Q13131+Q9UGI9)
Test: AMP-dependent Kinase enzyme assay. An in vitro enzyme assay that detects ADP turnover that is directly proportional to AMPK activity. This uses naive AMPK that is activated during the assay with MK-8722
Assay type: functional
Parameters: scale not given: direction of the effect not stated beside the values
Settings: 30 µM

SMILES	Percent Effect [%]
COC(=O)C1CCN(C(=O)Cn2ccc(-c3ccc(F)cc3)n2)CC1	-0.768
CCOC(=O)C1(O)CCN(C(=O)Nc2cccc(F)c2)CC1	-1.01
CCN(CC)S(=O)(=O)CC(=O)Nc1ccsc1	2.3
Cc1c(C(=O)N2CCC(C(=O)c3nc4ccccc4s3)CC2)cnn1C	9.2
Cc1ccc(OCc2occc2C(=O)N2CCCCC(N)C2)cc1 (centres undefined)	5.88
O=C(O)CN(Cc1ccsc1)CC1CCCO1 (centres undefined)	10.1
Cc1cc(C2CCCN(CCc3ccc4c(c3)CCO4)C2)n[nH]1 (centres undefined)	3.65
CCCS(=O)(=O)CC(=O)Nc1ccsc1	-1.52
COCCN(Cc1sccc1C)C(=O)c1c(O)cccc1F	0.607
Cn1cc(NC(=O)N2CCCC2c2cccnc2)ccc1=O (centres undefined)	42.2
CCN1CC2(CCC1=O)CCN(Cc1cccc(OC(F)F)c1)CC2	-0.304
COc1cc(F)ccc1NC(=O)NC(C)C(=O)NC(C)(C)C (centres undefined)	-11.6
CCCc1nnc(N2CCC(N3CCCCCC3)CC2)o1	-2.81
COCCCC1CCCCN1Cc1cn2cc(C)ccc2n1 (centres undefined)	7.53
COc1cc2c(cc1CNCc1ccnc(-n3cccn3)c1)OC(C)C2 (centres undefined)	-1.78
Cc1cc(C(=O)NCCN2CCCCC2)nn1C(C)(C)C	24.9
Cc1noc(CS(=O)(=O)c2cc(F)ccc2F)n1	-0.296
CCCOc1ccccc1CCCNc1ncnc2oc(C)nc12	2.11
Cn1ncnc1NCc1ccc(F)cc1	-10.9
CS(=O)(=O)c1ccc(Cl)c(NC(=O)NCCC2=CCCCC2)c1	3.49

SMILES	Percent Effect [%]
COC(=O)c1ccc(C(=O)NCc2ccco2)nc1	-1.39
CCCNC(=O)CNC(=O)CC1CCCc2cc(OC)ccc21 (centres undefined)	-4.21
O=C(O)CC(CC(=O)N(Cc1ccsc1)C1CC1)c1cccs1 (centres undefined)	-2.55
CC(CN1CCOC1=O)NC(=O)c1ccccc1Oc1ccccc1 (centres undefined)	8.72
Cc1nnc(N2CCc3cnc(C(C)C)nc3C2)c(C#N)c1C	-15.2
c1ccc2oc(C3CCN(Cc4ncon4)CC3)nc2c1	-10.5
Cc1ccc(-c2cc(C(=O)NCC3CCOC3)n[nH]2)s1 (centres undefined)	-4.75
Cc1noc(C)c1C(=O)N(C)C(C)c1cccnc1 (centres undefined)	-4.48
Cc1nc(C)c(C(=O)N2CCc3c(C)cccc32)o1	4.71
CCCOc1cc(CNC(=O)Nc2cccc(C(C)=O)c2)ccn1	-3.21
COc1ccc(Oc2cc(CN)ccn2)cc1	-36.1
COc1ccc(C(C)NCCc2ccc(NC(C)=O)cc2)cc1F (centres undefined)	5.54
CC(=O)NCCCNC(=O)N1CCN(c2cc(F)ccc2F)CC1	6.39
CC1CCC(O)(CSc2nnnn2C)CC1 (centres undefined)	3.45
Cc1nn2cccnc2c1C(=O)NCc1ccnc(OCC2CC2)c1	4.11
CC(C)[C@H]1CN(Cc2nccn2C)C[C@@H]1NC(=O)CCS(C)(=O)=O	1.59
Cc1cc(CN(C)C(=O)CC(C)C)no1	0.491
CCCc1cc(C(=O)NC(COC)c2ccnn2C)no1 (centres undefined)	-16.8
CC(C(=O)NCC(C)(C)c1ccc2c(c1)OCCO2)n1cncn1 (centres undefined)	11.3
